Measured values from PubChem BioAssay AID1159580 (chemical genetic matrix, 2015).
Values joined by “and” are separate entries in the source; they are usually repeats but may differ in a detail not shown here. Equal values may be shown once. Screen size: about 5,500 compounds; about 2,000 (36%) were called active. Inconclusive results (about 18%) are left out. Cut-off read from the data, not from the text of the source: active = normalized growth mostly below about 0.91 (no sharp cut-off); inconclusive = no clear call, values can overlap the other calls; inactive = mostly above about 0.92. This is one part of the list. The source holds several records for some structures; these can differ, active in one and inactive in another.

Assay: chemical genetic growth profiling, strain panel (AID 1159580);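 note: tested at 20 µM; growth read once vehicle control cultures reached saturation at 30 °C; 1 = growth at the plate median or of vehicle wells; lower values mean less growth of the strain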
Settings: S. cerevisiae deletion strains, growth OD

Measured: normalized growth

O=C1c2c(O)ccc(O)c2C(=O)c2c(NCCNCCO)ccc(NCCNCCO)c21
1.03 (inactive) and 0.713 (active): locus YHR030C, strain SLT2, stronger effect = lower value
0.916 (inactive) and 0.755 (active): locus YJL095W, strain BCK1, stronger effect = lower value
active: locus YAL021C, strain ccr4, stronger effect = lower value 0.499 | locus YAL026C, strain drs2, stronger effect = lower value 0.363 | locus YAL030W, strain snc1, stronger effect = lower value 0.839 | locus YBL061C, strain skt5, stronger effect = lower value 0.81 | locus YBR009C, strain hhf1, stronger effect = lower value 0.831 | locus YBR023C, strain chs3, stronger effect = lower value 0.868 | locus YBR231C, strain swc5, stronger effect = lower value 0.84 | locus YBR279W, strain paf1, stronger effect = lower value 0.669 | locus YCL011C, strain gbp2, stronger effect = lower value 0.894 | locus YCL016C, strain dcc1, stronger effect = lower value 0.385 | locus YCL061C, strain MRC1, stronger effect = lower value 0.868 | locus YCR088W, strain abp1, stronger effect = lower value 0.828 | locus YDL005C, strain med2, stronger effect = lower value 1.12 [resistant] | locus YDL192W, strain arf1, stronger effect = lower value 0.889 | locus YDR069C, strain doa4, stronger effect = lower value 0.684 | locus YDR137W, strain rgp1, stronger effect = lower value 0.572 | locus YDR159W, strain sac3, stronger effect = lower value 0.788 | locus YDR195W, strain ref2 0.764 | locus YDR297W, strain sur2, stronger effect = lower value 0.885 | locus YDR335W, strain msn5, stronger effect = lower value 0.821 | locus YDR388W, stronger effect = lower value 0.892 | locus YDR392W, strain spt3, stronger effect = lower value 1.28 [resistant] | locus YEL003W, strain gim4, stronger effect = lower value 0.878 | locus YEL037C, strain rad23, stronger effect = lower value 0.818 | locus YEL061C, strain CIN8 (second series), stronger effect = lower value 0.896 | locus YER015W, strain faa2, stronger effect = lower value 0.865 | locus YER016W, strain bim1, stronger effect = lower value 0.793 | locus YER111C, strain swi4, stronger effect = lower value 0.397 | locus YFR010W, strain ubp6, stronger effect = lower value 0.564 | locus YGL167C, strain pmr1, stronger effect = lower value 0.619 | locus YGL173C, strain kem1, stronger effect = lower value 0.57 | locus YGL240W, strain doc1, stronger effect = lower value 0.696 | locus YGL253W, strain hxk2, stronger effect = lower value 0.738 | locus YHR027C, strain rpn1, stronger effect = lower value 0.756 | locus YHR142W, strain chs7, stronger effect = lower value 0.582 | locus YJL092W, strain hpr5, stronger effect = lower value 0.609 | locus YJL095W, strain BCK1 (second series), stronger effect = lower value 0.482 | locus YJL115W, strain asf1, stronger effect = lower value 0.321 | locus YJL129C, strain trk1, stronger effect = lower value 0.306 | locus YJL164C, strain tpk1, stronger effect = lower value 0.735 | locus YJL166W, strain qcr8, stronger effect = lower value 0.858 | locus YJR043C, strain POL32, stronger effect = lower value 0.779 | locus YKL068W, stronger effect = lower value 1.06 [resistant] | locus YKL160W, strain elf1, stronger effect = lower value 0.858 | locus YKR001C, strain vps1, stronger effect = lower value 0.74 | locus YLL001W, strain dnm1, stronger effect = lower value 0.727 | locus YLL026W, stronger effect = lower value 0.914 | locus YLR027C, strain aat2, stronger effect = lower value 0.855 | locus YLR113W, strain HOG1, stronger effect = lower value 0.828 | locus YLR221C, strain rsa3, stronger effect = lower value 0.865 | locus YLR262C, strain YPT6 (second series), stronger effect = lower value 0.443 | locus YLR268W, strain sec22, stronger effect = lower value 0.857 | locus YLR320W, strain mms22, stronger effect = lower value 0.248 | locus YLR342W, strain FKS1, stronger effect = lower value 0.83 | locus YLR370C, strain arc18, stronger effect = lower value 0.28 | locus YLR384C, strain iki3, stronger effect = lower value 0.745 | locus YML032C, strain rad52, stronger effect = lower value 0.19 | locus YML120C, strain ndi1, stronger effect = lower value 0.878 | locus YMR058W, strain fet3, stronger effect = lower value 0.396 | locus YMR078C, strain ctf18, stronger effect = lower value 0.429 | locus YMR231W, strain pep5, stronger effect = lower value 0.174 | locus YMR307W, strain GAS1, stronger effect = lower value 0.562 and 0.648 | locus YNL071W, strain lat1, stronger effect = lower value 1.12 [resistant] | locus YNL183C, strain NPR1, stronger effect = lower value 0.815 | locus YNL209W, strain ssb2, stronger effect = lower value 0.825 | locus YNL224C, strain SQS1, stronger effect = lower value 1.08 [resistant] | locus YNL248C, strain rpa49, stronger effect = lower value 0.678 | locus YNL250W, strain rad50, stronger effect = lower value 0.181 | locus YNR049C, strain mso1, stronger effect = lower value 0.912 | locus YNR052C, strain pop2, stronger effect = lower value 0.69 | locus YOL006C, strain TOP1, stronger effect = lower value 0.424 | locus YOR001W, strain rrp6, stronger effect = lower value 0.681 | locus YOR070C, strain gyp1, stronger effect = lower value 0.734 | locus YOR080W, strain dia2, stronger effect = lower value 0.447 | locus YOR083W, strain WHI5, stronger effect = lower value 0.726 | locus YOR106W, strain vam3, stronger effect = lower value 0.363 | locus YOR184W, strain ser1, stronger effect = lower value 0.802 | locus YOR270C, strain vph1, stronger effect = lower value 0.327 | locus YOR290C, strain snf2, stronger effect = lower value 0.653 | locus YPL051W, strain arl3, stronger effect = lower value 0.869 | locus YPL055C, strain LGE1, stronger effect = lower value 0.868
0.968 (inactive) and 0.9 (active): locus YAL013W, strain DEP1, stronger effect = lower value
inactive: locus YAL040C, strain CLN3, stronger effect = lower value 1.06 | locus YBR021W, strain FUR4, stronger effect = lower value 0.941 | locus YBR171W, strain sec66, stronger effect = lower value 0.911 | locus YBR229C, strain ROT2, stronger effect = lower value 1.03 | locus YCL029C, strain bik1, stronger effect = lower value 1.01 | locus YCL061C, strain MRC1 (second series), stronger effect = lower value 0.983 | locus YCL069W, strain vba3, stronger effect = lower value 0.946 | locus YDL035C, strain GPR1, stronger effect = lower value 0.976 | locus YDL040C, strain nat1, stronger effect = lower value 1.03 | locus YDL074C, strain BRE1, stronger effect = lower value 0.897 | locus YDL101C, strain DUN1, stronger effect = lower value 1.01 | locus YDL134C, strain PPH21, stronger effect = lower value 0.977 | locus YDL185W, strain tfp1, stronger effect = lower value 0.943 | locus YDR001C, strain nth1, stronger effect = lower value 1.01 | locus YDR101C, strain arx1, stronger effect = lower value 1.04 | locus YDR150W, strain NUM1, stronger effect = lower value 0.993 | locus YDR162C, strain NBP2, stronger effect = lower value 0.921 | locus YDR318W, strain mcm21, stronger effect = lower value 0.982 | locus YDR334W, strain swr1, stronger effect = lower value 0.981 | locus YDR363W, strain ESC2, stronger effect = lower value 0.919 | locus YDR502C, strain sam2, stronger effect = lower value 0.983 | locus YEL061C, strain CIN8, stronger effect = lower value 1.02 | locus YER002W, strain NOP16, stronger effect = lower value 1.05 | locus YER110C, stronger effect = lower value 1.07 | locus YER155C, strain BEM2 (second series), stronger effect = lower value 0.965 | locus YER155C, strain BEM2, stronger effect = lower value 1.04 | locus YER167W, strain BCK2, stronger effect = lower value 0.96 | locus YGL078C, strain dbp3, stronger effect = lower value 0.942 | locus YGL086W, strain mad1, stronger effect = lower value 1.01 | locus YGL227W, strain vid30, stronger effect = lower value 1.08 | locus YGL248W, strain PDE1, stronger effect = lower value 1.02 | locus YGR078C, strain PAC10, stronger effect = lower value 1.01 and 1.07 | locus YGR135W, strain pre9, stronger effect = lower value 0.942 | locus YGR252W, strain gcn5, stronger effect = lower value 0.924 | locus YHR013C, strain ard1, stronger effect = lower value 0.878 | locus YHR079C, strain IRE1 (second series), stronger effect = lower value 1 | locus YHR079C, strain IRE1, stronger effect = lower value 0.951 | locus YHR094C, strain hxt1, stronger effect = lower value 1.05 | locus YHR129C, strain ARP1, stronger effect = lower value 1.02 | locus YHR200W, strain rpn10, stronger effect = lower value 0.985 | locus YIL066C, strain RNR3, stronger effect = lower value 0.992 | locus YIL073C, strain SPO22, stronger effect = lower value 0.917 | locus YIL125W, strain kgd1, stronger effect = lower value 0.986 | locus YIR030C, strain dcg1, stronger effect = lower value 1.02 | locus YJL134W, strain LCB3, stronger effect = lower value 1.04 | locus YJL154C, strain vps35, stronger effect = lower value 1.05 | locus YJL168C, strain set2, stronger effect = lower value 1.05 | locus YJL187C, strain SWE1 (second series), stronger effect = lower value 0.968 | locus YJL187C, strain SWE1, stronger effect = lower value 0.997 | locus YJR066W, strain TOR1, stronger effect = lower value 0.85 | locus YJR075W, strain HOC1, stronger effect = lower value 0.968 | locus YKL009W, strain mrt4, stronger effect = lower value 0.925 | locus YKL085W, strain MDH1 (second series), stronger effect = lower value 1.05 | locus YKL085W, strain MDH1, stronger effect = lower value 1.05 | locus YKL190W, strain CNB1, stronger effect = lower value 0.998 | locus YKR026C, strain gcn3, stronger effect = lower value 1.04 | locus YKR091W, strain srl3, stronger effect = lower value 1.01 | locus YLL041C, strain sdh2, stronger effect = lower value 1.01 | locus YLR039C, strain RIC1, stronger effect = lower value 0.707 | locus YLR058C, strain SHM2, stronger effect = lower value 1.02 | locus YLR102C, strain apc9, stronger effect = lower value 1.06 | locus YLR258W, strain gsy2, stronger effect = lower value 0.94 | locus YLR262C, strain YPT6, stronger effect = lower value 0.711 | locus YLR330W, strain CHS5, stronger effect = lower value 1.03 | locus YLR342W, strain FKS1 (second series), stronger effect = lower value 0.871 | locus YLR357W, strain rsc2, stronger effect = lower value 0.976 | locus YLR371W, strain rom2, stronger effect = lower value 1.01 | locus YLR418C, strain cdc73, stronger effect = lower value 1.02 | locus YML016C, strain PPZ1, stronger effect = lower value 1.03 | locus YML124C, strain tub3, stronger effect = lower value 1.05 | locus YMR125W, strain sto1, stronger effect = lower value 0.982 | locus YMR129W, stronger effect = lower value 0.941 | locus YMR205C, strain PFK2, stronger effect = lower value 0.975 | locus YMR223W, strain ubp8, stronger effect = lower value 0.91 | locus YMR263W, strain SAP30, stronger effect = lower value 0.954 and 1.02 | locus YNL067W, strain RPL9B, stronger effect = lower value 0.976 | locus YNL128W, strain TEP1, stronger effect = lower value 1.07 | locus YNL175C, strain NOP13, stronger effect = lower value 1.07 | locus YNL197C, strain WHI3, stronger effect = lower value 1.06 | locus YNL233W, strain BNI4, stronger effect = lower value 0.966 | locus YNL271C, strain bni1, stronger effect = lower value 0.944 | locus YNL298W, strain CLA4, stronger effect = lower value 0.989 | locus YNL307C, strain MCK1, stronger effect = lower value 1.08 | locus YNL322C, strain KRE1 (second series), stronger effect = lower value 0.933 | locus YNL322C, strain KRE1, stronger effect = lower value 1.01 | locus YOL012C, strain htz1 0.838 | locus YOL147C, strain pex11, stronger effect = lower value 1.07 | locus YOR061W, strain CKA2, stronger effect = lower value 1.01 | locus YOR069W, strain VPS5, stronger effect = lower value 1.02 | locus YOR083W, strain WHI5 (second series), stronger effect = lower value 1 | locus YOR136W, strain idh2, stronger effect = lower value 1.01 | locus YOR144C, strain elg1, stronger effect = lower value 0.984 | locus YOR231W, strain MKK1, stronger effect = lower value 0.927 | locus YOR265W, strain rbl2, stronger effect = lower value 0.932 | locus YOR316C, strain cot1, stronger effect = lower value 1.06 | locus YPL078C, strain atp4, stronger effect = lower value 0.974 | locus YPL106C, strain sse1, stronger effect = lower value 1.07 | locus YPL240C, strain hsp82, stronger effect = lower value 1.03 | locus YPL241C, strain CIN2, stronger effect = lower value 1.04 | locus YPL256C, strain CLN2, stronger effect = lower value 0.959 | locus YPR119W, strain clb2, stronger effect = lower value 1.05 | locus YPR141C, strain kar3, stronger effect = lower value 1.05 | locus YPR163C, strain tif3, stronger effect = lower value 1.03 | locus YPR167C, strain met16, stronger effect = lower value 0.993 | strain wtn01, stronger effect = lower value 0.963
